Compounds with a hit are over-represented: about 6.1% of the library has one in this group of screens.
FLuc inh = firefly luciferase inhibition; P08659; purified firefly luciferase, luminescence, 8 min; Potency, µM (top dose mostly 57.1 µM), for inactives: at the top dose activity change, negative = inhibition, hits mostly inhibitors; 2.2% of 72,000 active; AID 411; also: % is scaled to controls: 0 for no effect and ±100 for the full control effect; nearly all actives have a fitted effect of over 40% in size
Target sequence (P08659 whole entry, looked up): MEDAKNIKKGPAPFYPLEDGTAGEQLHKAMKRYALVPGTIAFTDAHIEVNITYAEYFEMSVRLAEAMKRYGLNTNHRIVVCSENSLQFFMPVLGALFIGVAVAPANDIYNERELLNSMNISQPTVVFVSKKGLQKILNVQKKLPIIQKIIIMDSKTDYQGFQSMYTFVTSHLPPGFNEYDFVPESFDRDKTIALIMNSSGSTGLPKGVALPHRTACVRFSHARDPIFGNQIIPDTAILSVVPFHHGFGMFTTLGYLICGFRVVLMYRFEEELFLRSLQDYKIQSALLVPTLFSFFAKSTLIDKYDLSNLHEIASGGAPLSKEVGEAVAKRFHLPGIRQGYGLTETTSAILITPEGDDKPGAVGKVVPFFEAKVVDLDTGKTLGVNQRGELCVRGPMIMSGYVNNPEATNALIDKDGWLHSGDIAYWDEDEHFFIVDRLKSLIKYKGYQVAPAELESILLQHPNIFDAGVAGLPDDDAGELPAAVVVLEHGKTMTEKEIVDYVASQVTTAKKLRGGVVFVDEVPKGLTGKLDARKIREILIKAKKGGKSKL
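Inhibition of light generation by firefly luciferase from ATP and luciferin was profiled with concentration-response curves per sample, ATP held at 10 uM within the enzyme's linear range. Plates were read by luminescence after an 8-minute ambient incubation.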
HEK293 cAMP cs = parental HEK293 cAMP activation (counter-screen) | Potency, µM (doses to about 57.1 µM), inactives show at the highest dose activation, actives largely listed as activators | AID 938 | 2.5% of 73,000 active | parental HEK293 CNG cAMP sensor, membrane potential fluorescence; also: % of control where 0% means no effect; nearly all actives have a fitted effect of over 55% in size
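Parental HEK 293 cells stably expressing a cAMP-gated CNG channel were loaded with membrane potential dye containing 100 uM RO 20-1724 for 60 min. Compound added for 30 min; depolarization read as fluorescence intensity at 590 nm.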
TSHR agonist = TSH receptor (human) agonism; HEK293-CNG-TSHR cells (CNG channel as cAMP sensor), membrane potential dye, cAMP; 0.48% of 73,000 active; Potency, µM (highest dose often 57.1 µM), for the others: top-dose activation, usual class: activators; AID 926; active = well fitted activation curve with a large enough effect in the main read-out, with a control signal flat, not every such curve was filed as active; inconclusive = small, poorly fitted or top-dose-only effect, or a change in a side signal; inactive = no such curve, though single readings can be large or run the other way; % of control where 0% means no effect;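 also: the control signal comes from parental cells without the receptor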
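cAMP rise detected as CNG-channel membrane depolarization by fluorescent dye (emission 590 nm), 30 min after compound, following 60 min dye loading containing 100 uM RO 20-1724 at room temperature. Cells: TSHR/CNG HEK 293, with parental CNG HEK 293 as control.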
Bst PK mod = modulators of Bacillus stearothermophilus pyruvate kinase. purified pyruvate kinase, luminescence ATP production; ribose 5-phosphate activator present at AC10. Potency, µM. 1.2% of 51,000 active. AID 361; in the data active = potency below about 11 µM; inconclusive = mostly about 12 µM to 25 µM;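 the screen sought inhibitors and activators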;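 also: scaled between full activation by ribose 5 phosphate and full inhibition by luteolin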
GBA activity = modulators of human glucocerebrosidase; purified enzyme, resorufin glucoside fluorescence (screen aimed at inhibitors), 20 min; Potency, µM; 1.1% of 48,000 active; in the data active = potency below about 15 µM; inconclusive = mostly about 16 µM to 33 µM;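 also: the screen sought inhibitors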
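Normal human glucocerebrosidase (0.2 nM final) was assayed with resorufin β-D-glucopyranoside (30 uM final) in 50mM citric acid/KH2PO4, 10mM sodium taurocholate, 0.01% tween-20, pH 5.9. Compounds were titrated; fluorescence (Ex 548, Em 600) read after 20 min at RT.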
ERK AVP block = inhibitors of vasopressin-stimulated ERK signaling pathway. AID 995. HEK293-V1b, vasopressin-stimulated pERK AlphaScreen. 0.99% of 72,000 active. Potency, µM (top dose mostly 57.5 µM), for the others: top-dose activity, negative = inhibition, actives largely listed as inhibitors; also: % is scaled to controls: 0 for no effect and ±100 for the full control effect; nearly all actives have a fitted effect of over 55% in size
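HEK293 cells stably expressing V1b receptor, preincubated 30 min at 37 °C with compound, then stimulated 5 min with 25 nM vasopressin. Phospho-ERK by AlphaScreen SureFire after 5 h RT; normalized to DMSO and vasopressin; AC50 by Hill fit.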
The depositor's hits bear a star; i = inactive; ? = inconclusive; . = no result shown; [ ] = remark or other dose. Unless noted, calls follow the shape of the dose curve; as a rule, active = well fitted curve in the direction sought with a large enough effect; inconclusive = small, poorly fitted or top-dose-only effect, or another doubt; inactive = no such curve, though single readings can be large; an effect the other way counts as inactive or inconclusive. Potency is read from the fitted curve at half-maximal effect.

SMILES	FLuc inh	HEK293 cAMP cs	TSHR agonist	Bst PK mod	GBA activity	ERK AVP block
COc1ccc(-c2ccc(-c3noc(-c4ccco4)n3)c(OC)n2)cc1	2.4%	8.7%	10.0%	>57	7.68*	18.0%
O=C(/C=C/N1CCOCC1)c1cc2ccccc2o1	12.6µM*	19.4%	22.4%	.	.	1.1%
CCCOc1ccc(-c2nnc(-c3ccncc3)o2)cc1	-4.3%	14.8%	7.0%	1.57*	>76.9	-12.4%
COc1cccc(Nc2ncc3ncc(=O)n(C[C@H]4CCCO4)c3n2)c1	2.0%[11.4 µM]	?	?	.	.	14.4%
O=C(c1cccc(F)c1)N1CCC2(CC1)CCN(c1ccc(-c3ccccc3)cc1)CC2	-0.7%[11.4 µM]	15.8µM*	?	.	.	-6.9%
N#CCSc1nc2cc(C(=O)N3CCC(C(N)=O)CC3)ccc2c2nc3ccccc3n12	-2.6%	-2.6%	23.0%	0.467*	>76.9	20µM*
COc1ccc(OC2C=CC(c3ccccc3)OC2CO)c(C(C)(C)C)c1 (stereo not given)	.	8.4%[11.4 µM]	0.4%[11.4 µM]	.	.	29.7%[11.5 µM]
COc1cc(CO)cc(-c2cc(CO)cc(OC)c2OC)c1OC	-0.3%	1.3%	1.3%	>57	>76.9	28.1%
CO/N=C(/C)CCC(=O)OC[C@@H]1O[C@H](C#Cc2ccccc2)C=C[C@@H]1Oc1ccc(C)cc1	0.6%[11.4 µM]	17.5%[11.4 µM]	6.1%[11.4 µM]	.	.	6.8%[11.5 µM]
O=C(c1cc2c(s1)CCCC2)n1cccn1	-28.3%	10.7%	3.7%	i	>76.9	23.4%
N#Cc1nc(-c2ccc(OCc3ccccc3)cc2)oc1NCCN1CCOCC1	2.5%	-4.8%	-8.1%	4.47*	i	?
Cc1cc(C(=O)OCC(=O)N2CCOCC2)c2ccccc2n1	3.9%	0.5%	2.0%	>57	>76.9	7.2%
COc1ccc(OC)c(S(=O)(=O)N2CCCCCC2)c1	5.8%	22.9%	-0.1%	>57	>76.9	-21.6%
Cc1cc(O)c(-c2cc(C(=O)Nc3ccc(S(=O)(=O)N4CCOCC4)cc3)[nH]n2)cc1C	-5.6%	-11.9%	-30.1%	>57	.	25.1µM*
Oc1c(C=Nc2cccnc2)sc2ccccc12	12.6µM*	.	.	11.4*	.	.
c1ccc(CCCNc2nnnc3ccccc23)cc1	-1.1%[11.4 µM]	18.7%[11.4 µM]	21.2%[11.4 µM]	.	.	8.7%[11.5 µM]
COc1cccc(-c2cncnc2NCc2ccccc2OC)c1	-0.7%[2.29 µM]	25.1µM*	?	.	.	?
Cc1ccccc1C(=O)N1CCN(c2ccc(NC(=O)c3ccco3)cc2Cl)CC1	0.8%	-1.7%	-7.1%	>57	?	31.6µM*
COCCN=C1OC(=O)N2C(=O)C3=C4C(C[C@H]5C(=O)N(CC(=O)OC)C(=O)[C@H]5[C@H]4[C@@]12Cc1ccccc1)[C@H]1C(=O)N(CC(=O)OC)C(=O)[C@H]1[C@H]3C (stereo not given in full)	.	.	.	.	.	10.3%
O=C(Nc1ccccc1)OC[C@H](CN1CCCCC1)OC(=O)Nc1ccccc1	5.1%[25.5 µM]	3.5%[25.6 µM]	-13.8%[25.6 µM]	.	.	-1.0%[25.7 µM]
O=c1c(-c2ccccc2)n[nH]c2ccccc12	12.6µM*	11.4%	0.8%	i	>76.9	-3.8%
Cc1cc(NC(=O)CC2CCCC2)n(-c2nc3ccccc3[nH]2)n1	-0.4%	25.1µM*	?	>57	>76.9	-11.3%
COC(=O)Cn1c(C(=O)N2CCCC2)cc2c1C[C@H]1CN(C(=O)c3ccccc3)[C@@](Cc3ccccc3)(C(=O)OC)[C@@H]21	.	20µM*	?	.	.	-5.0%
CNC(=O)C1CC(=O)N(c2ccc(F)c(Cl)c2)C1 (stereo not given)	0.5%	5.2%	5.6%	>57	>76.9	21.2%
CCOC(=O)CCC(NC(=O)c1ccc(NCN2C(=O)CCC2=O)cc1)C(=O)OCC (stereo not given)	-0.1%	-1.4%	1.8%	>57	>76.9	-2.3%
SMILES	FLuc inh	HEK293 cAMP cs	TSHR agonist	Bst PK mod	GBA activity	ERK AVP block
O=C(CSCc1nc2ccccc2[nH]1)N1CCN(c2cccc(Cl)c2)CC1	3.0%	?	?	>57	>76.9	25.1µM*
COc1ccc(C2=C(N)c3ccccc3C2=O)cc1	12.6µM*	?	?	.	.	5.9%
O=C(c1csnn1)N1CCC2(CC1)CCN(c1cccc(-c3ccccc3)c1)CC2	0.2%[11.4 µM]	?	?	.	.	21.0%
Cc1nc2nc(-c3ccccc3)cc(=O)n2[nH]1	25.1µM*	8.1%	2.1%	.	>76.9	13.0%
O=C(O)c1c(-c2c3ccc(=O)cc-3oc3cc(O)ccc23)cc2ccccc2c1-c1ccccc1	1.8%[11.4 µM]	-6.3%[11.4 µM]	-2.9%[11.4 µM]	.	.	-3.1%[11.5 µM]
O=C(c1ccco1)N1c2ccccc2Sc2ccccc21	0.0%	20µM*	?	>57	>76.9	22.3%
CCN(CC)C(=O)Cn1cnc2ccccc2c1=O	0.2%	-0.1%	0.1%	>57	>76.9	-17.3%
CCOC(=O)c1[nH]c2c(c1C)C(=O)CC(c1ccco1)C2 (stereo not given)	-0.2%	31.6µM*	?	.	.	-27.4%
COc1cc(S(=O)(=O)N2CCCCCC2)c(OC)cc1Br	1.0%	15.8µM*	?	.	.	12.9%
O=C(NCCO)c1ccc2[nH]c3c(c2c1)CCCC3	15.8µM*	-6.8%	6.0%	.	.	-16.1%
[O-][N+](=Nc1ccccc1)c1ccccc1	.	-18.0%	-3.7%	.	.	14.1%
Cc1cc(Cl)nc(NC(=O)CSc2ccc(Cl)cc2)n1	5.0%[11.4 µM]	27.5%[11.4 µM]	3.4%[11.4 µM]	.	.	-4.9%[11.5 µM]
O=C(c1ccccc1OCc1ccccc1Br)N1CCN(c2ncccn2)CC1	1.1%	15.8µM*	?	>57	>76.9	?
CC1=C(C(=O)OCc2ccccc2)C(c2ccc(C3CCCCC3)cc2)NC(=O)N1CCCCCC(=O)O (stereo not given)	.	31.6µM*	?	.	.	11.9%
CNc1oc(-c2ccc(OCc3ccccc3)cc2)nc1C#N	-0.7%	2.3%	1.0%	i	>76.9	-25.0%
COc1ccc(C)cc1NC(=O)c1nnn(CCc2ccccc2)c1N	2.5%	-8.9%[11.4 µM]	29.3%	.	.	2.2%
O=C(OCc1nnc(-c2ccc(Cl)cc2)o1)c1ccncc1	-2.2%	3.6%	16.8%	i	>76.9	8.0%
C[C@@H](C(=O)NCc1ccccc1)[C@H]1C[C@]1(C)[C@H](NC(=O)OCc1ccccc1)c1ccccc1	.	15.8µM*	?	.	.	9.1%
COC(=O)c1c(C)n(-c2ccc(OC)cc2)c2ccc(O)cc12	-3.3%	4.5%	.	>57	>76.9	25.1µM*
O=c1[nH]c(N2CCc3ccccc3C2)nc2c1CCC2	-0.5%	5.4%	19.6%	>57	>76.9	-2.4%
O=C1[C@@H]2C=CC=CC2=NC(=S)N1CCN1CCC(=C(c2ccc(F)cc2)c2ccc(F)cc2)CC1	1.1%	?	?	.	.	-0.8%
COc1ccc(-c2cc(=O)c3ccccc3s2)cc1	15.8µM*	?	?	0.875*	>76.9	12.6µM*
COc1ccc(-c2cc(C(F)(F)F)nc(N3CCOCC3)n2)cc1OC	-0.8%	?	?	>57	>76.9	29.0%
